# About 79,000 compounds went through this panel and 15% of them were active in at least one assay; those are over-represented in the sample as a whole. A number with no mark means an inactive call. The source made the active and inactive calls. Rule as the data show it: active = growth inhibition above about 70%; inactive = the rest.
# Assays:
# [1] = NCI Yeast Anticancer Drug Screen. Data for the rad52 strain (AID 147);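 also: 0% = growth of vehicle-treated control cultures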; conditions: S. cerevisiae rad52 mutant growth inhibition, stronger effect = higher value
# In short: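 Compounds are applied to a genetically defined yeast strain lacking normal DNA damage repair, and inhibition of growth is expressed relative to cultures given vehicle only.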
# [2] = NCI Yeast Anticancer Drug Screen. Data for the wt1 strain (AID 149);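 also: 0% = growth of vehicle-treated wt1 cultures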; conditions: S. cerevisiae wt1 strain (SPY 50644) growth inhibition, stronger effect = higher value
# In short: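 Compounds are added to wt1 yeast cultures. Growth is then measured. Inhibition is expressed relative to vehicle-treated controls.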
# [3] = NCI Yeast Anticancer Drug Screen. Data for the rad50EPP+ strain (AID 151);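 also: 0% = growth of vehicle-treated control cultures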; conditions: S. cerevisiae rad50 mutant strain, stronger effect = higher value
# In short: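 Compounds were applied to the rad50EPP+ yeast strain, which bears a defined DNA repair alteration, and growth inhibition was determined relative to vehicle-treated cultures.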
# [4] = NCI Yeast Anticancer Drug Screen. Data for the mgt1 strain (AID 153); conditions: S. cerevisiae mgt1 mutant growth inhibition, stronger effect = higher value
# In short: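 Strain: mgt1 yeast, one of a set carrying defined DNA damage repair or cell cycle control alterations. Compound-treated growth compared with vehicle.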
# [5] = NCI Yeast Anticancer Drug Screen. Data for the rad50 strain (AID 155);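 also: 0% = growth of vehicle-only cultures of the same strain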; conditions: S. cerevisiae rad50 strain growth inhibition, stronger effect = higher value
# In short: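 Inhibition values express reduced yeast growth in compound-treated cultures relative to vehicle-treated controls.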
# [6] = NCI Yeast Anticancer Drug Screen. Data for the mec2-1 strain (AID 157); conditions: S. cerevisiae mec2-1 strain, stronger effect = higher value
# In short: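 Strain: mec2-1 (DNA repair/cell cycle alteration). Compound exposure, then growth measured; inhibition expressed relative to vehicle.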
# [7] = NCI Yeast Anticancer Drug Screen. Data for the rad14 strain (AID 159);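 also: 0% = growth of vehicle-treated control cultures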; conditions: S. cerevisiae rad14 strain growth inhibition, stronger effect = higher value
# In short: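 A mutant yeast strain defective in DNA damage repair is treated with compound; inhibition of its growth is scored against untreated, vehicle-exposed cultures.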
# [8] = NCI Yeast Anticancer Drug Screen. Data for the sgs1 mgt1 strain (AID 161);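 also: 0% = growth of cultures given vehicle only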; conditions: S. cerevisiae sgs1 mgt1 strain, stronger effect = higher value
# In short: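 Test agents were incubated with a DNA-repair-mutant yeast strain. Growth was then read and compared against vehicle-treated controls.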
# [9] = NCI Yeast Anticancer Drug Screen. Data for the CLN2oe strain (AID 163);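 also: 0% = growth of vehicle-only control cultures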; conditions: S. cerevisiae CLN2oe strain, stronger effect = higher value
# In short: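 Growth of a genetically modified yeast strain is measured after compound exposure and compared with cultures given vehicle alone.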
# [10] = NCI Yeast Anticancer Drug Screen. Data for the cln2 rad14 strain (AID 165);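 also: 0% = growth equal to vehicle treated cultures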; conditions: S. cerevisiae cln2 rad14 strain, stronger effect = higher value
# In short: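 Compounds are applied to the cln2 rad14 yeast strain, and growth is then compared with that of vehicle-treated cultures to give inhibition.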
# [11] = NCI Yeast Anticancer Drug Screen. Data for the bub3 strain (AID 167); conditions: S. cerevisiae bub3 mutant strain, stronger effect = higher value
# In short: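 Steps: expose the mutant yeast strain to compound; grow alongside vehicle-treated cultures; measure growth; express inhibition against the vehicle cultures.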
# [12] = NCI Yeast Anticancer Drug Screen. Data for the wt2 strain (AID 169);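 also: 0% = growth of vehicle-treated yeast cultures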; conditions: S. cerevisiae wt2 strain growth inhibition, stronger effect = higher value
# In short: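 This strain belongs to a panel of yeast strains with defined genetic alterations in DNA damage repair or cell cycle control. Compounds are applied, and growth inhibition is measured against vehicle-treated cultures.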
# [13] = NCI Yeast Anticancer Drug Screen. Data for the mlh1 strain (AID 171);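 also: 0% = growth of vehicle-treated control cultures of the same strain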; conditions: S. cerevisiae mlh1 strain growth inhibition, stronger effect = higher value
# In short: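 Growth of the mutant yeast strain after compound exposure, expressed as inhibition relative to vehicle-only controls.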
# [14] = NCI Yeast Anticancer Drug Screen. Data for the sgs1 strain (AID 173);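 also: 0% = growth of vehicle-only control cultures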; conditions: S. cerevisiae sgs1 mutant, stronger effect = higher value
# In short: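 Growth of a yeast strain bearing a defined genetic alteration is measured after compound treatment. Inhibition is expressed relative to vehicle-only controls.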
# [15] = NCI Yeast Anticancer Drug Screen. Data for the mlh1 rad18 strain (AID 175); conditions: S. cerevisiae mlh1 rad18 strain growth inhibition, stronger effect = higher value
# In short: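 Read-out is yeast growth inhibition, calculated against vehicle-only controls. The compound was applied to a strain engineered with DNA damage repair alterations.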
# [16] = NCI Yeast Anticancer Drug Screen. Data for the rad18 strain (AID 177); conditions: S. cerevisiae rad18 mutant growth inhibition, stronger effect = higher value
# In short: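 Growth of the mutant yeast strain after compound exposure, normalised to vehicle-only cultures.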
# [17] = at 5.0 µM (retest, dose inferred, filed as 0.5)
# [18] = at 50.0 µM (retest, dose inferred, filed as 5.0)
smiles,measurement,setting,value
COc1cc(C2SCC(=O)N2c2nnc(C(F)(F)F)s2)cc(OC)c1OC (stereo unspecified),growth inhibition,[1]; at 1.2 µM,-1%
same,growth inhibition,[1]; at 3.7 µM,-3%
same,growth inhibition,[1]; at 11.0 µM,-2%
same,growth inhibition,[1]; at 33.0 µM,-3%
same,growth inhibition,[1]; at 100.0 µM,-5%
same,growth inhibition,[2]; at 1.2 µM,-84%
same,growth inhibition,[2]; at 3.7 µM,-3%
same,growth inhibition,[2]; at 11.0 µM,-3%
same,growth inhibition,[2]; at 33.0 µM,-1%
same,growth inhibition,[2]; at 100.0 µM,-3%
same,growth inhibition,[3]; at 1.2 µM,-4%
same,growth inhibition,[3]; at 3.7 µM,-2%
same,growth inhibition,[3]; at 11.0 µM,3%
same,growth inhibition,[3]; at 33.0 µM,-2%
same,growth inhibition,[3]; at 100.0 µM,0%
same,growth inhibition,[4]; at 1.2 µM,-1%
same,growth inhibition,[4]; at 3.7 µM,-2%
same,growth inhibition,[4]; at 11.0 µM,-5%
same,growth inhibition,[4]; at 33.0 µM,-1%
same,growth inhibition,[4]; at 100.0 µM,-4%
same,growth inhibition,[5]; at 1.2 µM,-1%
same,growth inhibition,[5]; at 3.7 µM,-2%
same,growth inhibition,[5]; [17],-5%
same,growth inhibition,[5]; at 11.0 µM,-2%
same,growth inhibition,[5]; at 33.0 µM,0%
same,growth inhibition,[5]; [18],-18%
same,growth inhibition,[5]; at 50.0 µM,18.1%
same,growth inhibition,[5]; at 100.0 µM,-5%
same,growth inhibition,[6]; at 1.2 µM,-4%
same,growth inhibition,[6]; at 3.7 µM,2%
same,growth inhibition,[6]; [17],0%
same,growth inhibition,[6]; at 11.0 µM,4%
same,growth inhibition,[6]; at 33.0 µM,1%
same,growth inhibition,[6]; [18],-4%
same,growth inhibition,[6]; at 50.0 µM,20.9%
same,growth inhibition,[6]; at 100.0 µM,-1%
same,growth inhibition,[7]; at 1.2 µM,-2%
same,growth inhibition,[7]; at 3.7 µM,-2%
same,growth inhibition,[7]; at 11.0 µM,-1%
same,growth inhibition,[7]; at 33.0 µM,-2%
same,growth inhibition,[7]; at 100.0 µM,-4%
same,growth inhibition,[8]; [17],-4%
same,growth inhibition,[8]; [18],2%
same,growth inhibition,[8]; at 50.0 µM,0.1%
same,growth inhibition,[9]; at 1.2 µM,-7%
same,growth inhibition,[9]; at 3.7 µM,1%
same,growth inhibition,[9]; at 11.0 µM,-2%
same,growth inhibition,[9]; at 33.0 µM,0%
same,growth inhibition,[9]; at 100.0 µM,-8%
same,growth inhibition,[10]; [17],-7%
same,growth inhibition,[10]; [18],-10%
same,growth inhibition,[10]; at 50.0 µM,-12.5%
same,growth inhibition,[11]; at 1.2 µM,6%
same,growth inhibition,[11]; at 3.7 µM,12%
same,growth inhibition,[11]; [17],31%
same,growth inhibition,[11]; at 11.0 µM,28%
same,growth inhibition,[11]; at 33.0 µM,41%
same,growth inhibition,[11]; [18],50%
same,growth inhibition,[11]; at 50.0 µM,43.1%
same,growth inhibition,[11]; at 100.0 µM,48%
same,growth inhibition,[12]; at 1.2 µM,-2%
same,growth inhibition,[12]; at 3.7 µM,-4%
same,growth inhibition,[12]; at 11.0 µM,-2%
same,growth inhibition,[12]; at 33.0 µM,-4%
same,growth inhibition,[12]; at 100.0 µM,-4%
same,growth inhibition,[13]; at 1.2 µM,-3%
same,growth inhibition,[13]; at 3.7 µM,-2%
same,growth inhibition,[13]; at 11.0 µM,0%
same,growth inhibition,[13]; at 33.0 µM,-1%
same,growth inhibition,[13]; at 100.0 µM,-2%
same,growth inhibition,[14]; at 1.2 µM,-3%
same,growth inhibition,[14]; at 3.7 µM,-2%
same,growth inhibition,[14]; at 11.0 µM,-3%
same,growth inhibition,[14]; at 33.0 µM,-1%
same,growth inhibition,[14]; at 100.0 µM,-1%
same,growth inhibition,[15]; [17],-4%
same,growth inhibition,[15]; [18],-9%
same,growth inhibition,[15]; at 50.0 µM,0.35%
same,growth inhibition,[16]; at 1.2 µM,-2%
same,growth inhibition,[16]; at 3.7 µM,-2%
same,growth inhibition,[16]; at 11.0 µM,-1%
same,growth inhibition,[16]; at 33.0 µM,-2%
same,growth inhibition,[16]; at 100.0 µM,-2%
Nc1ccn(C2OC(CO)C3[O][Sn]([c]4ccccc4)([c]4ccccc4)[O]C32)c(=O)n1 (stereo unspecified),growth inhibition,[1]; at 1.2 µM,3%
same,growth inhibition,[1]; at 3.7 µM,3%
same,growth inhibition,[1]; at 11.0 µM,21%
same,growth inhibition,[1]; at 33.0 µM,46%
same,growth inhibition,[1]; at 100.0 µM,84% (active)
same,growth inhibition,[2]; at 1.2 µM,-1%
same,growth inhibition,[2]; at 3.7 µM,-1%
same,growth inhibition,[2]; at 11.0 µM,1%
same,growth inhibition,[2]; at 33.0 µM,9%
same,growth inhibition,[2]; at 100.0 µM,53%
same,growth inhibition,[3]; at 1.2 µM,1%
same,growth inhibition,[3]; at 3.7 µM,-5%
same,growth inhibition,[3]; at 11.0 µM,-1%
same,growth inhibition,[3]; at 33.0 µM,6%
same,growth inhibition,[3]; at 100.0 µM,13%
same,growth inhibition,[4]; at 1.2 µM,7%
same,growth inhibition,[4]; at 3.7 µM,3%
same,growth inhibition,[4]; at 11.0 µM,-3%
same,growth inhibition,[4]; at 33.0 µM,30%
same,growth inhibition,[4]; at 100.0 µM,85% (active)
same,growth inhibition,[5]; at 1.2 µM,4%
same,growth inhibition,[5]; at 3.7 µM,-1%
same,growth inhibition,[5]; [17],-5%
same,growth inhibition,[5]; at 11.0 µM,26%
same,growth inhibition,[5]; at 33.0 µM,61%
same,growth inhibition,[5]; [18],51%
same,growth inhibition,[5]; at 50.0 µM,95.4% (active)
same,growth inhibition,[5]; at 100.0 µM,84% (active)
same,growth inhibition,[6]; at 1.2 µM,0%
same,growth inhibition,[6]; at 3.7 µM,3%
same,growth inhibition,[6]; [17],-6%
same,growth inhibition,[6]; at 11.0 µM,4%
same,growth inhibition,[6]; at 33.0 µM,17%
same,growth inhibition,[6]; [18],34%
same,growth inhibition,[6]; at 50.0 µM,95.5% (active)
same,growth inhibition,[6]; at 100.0 µM,52%
same,growth inhibition,[7]; at 1.2 µM,1%
same,growth inhibition,[7]; at 3.7 µM,1%
same,growth inhibition,[7]; at 11.0 µM,3%
same,growth inhibition,[7]; at 33.0 µM,22%
same,growth inhibition,[7]; at 100.0 µM,78% (active)
same,growth inhibition,[8]; [17],-12%
same,growth inhibition,[8]; [18],65%
same,growth inhibition,[8]; at 50.0 µM,86.2% (active)
same,growth inhibition,[9]; at 1.2 µM,1%
same,growth inhibition,[9]; at 3.7 µM,-1%
same,growth inhibition,[9]; at 11.0 µM,9%
same,growth inhibition,[9]; at 33.0 µM,11%
same,growth inhibition,[9]; at 100.0 µM,60%
same,growth inhibition,[10]; [17],-26%
same,growth inhibition,[10]; [18],-9%
same,growth inhibition,[10]; at 50.0 µM,92.1% (active)
same,growth inhibition,[11]; at 1.2 µM,1%
same,growth inhibition,[11]; at 3.7 µM,1%
same,growth inhibition,[11]; [17],-18%
same,growth inhibition,[11]; at 11.0 µM,3%
same,growth inhibition,[11]; at 33.0 µM,19%
same,growth inhibition,[11]; [18],41%
same,growth inhibition,[11]; at 50.0 µM,95.9% (active)
same,growth inhibition,[11]; at 100.0 µM,75% (active)
same,growth inhibition,[12]; at 1.2 µM,0%
same,growth inhibition,[12]; at 3.7 µM,0%
same,growth inhibition,[12]; at 11.0 µM,5%
same,growth inhibition,[12]; at 33.0 µM,31%
same,growth inhibition,[12]; at 100.0 µM,79% (active)
same,growth inhibition,[13]; at 1.2 µM,-1%
same,growth inhibition,[13]; at 3.7 µM,0%
same,growth inhibition,[13]; at 11.0 µM,6%
same,growth inhibition,[13]; at 33.0 µM,33%
same,growth inhibition,[13]; at 100.0 µM,70% (active)
same,growth inhibition,[14]; at 1.2 µM,0%
same,growth inhibition,[14]; at 3.7 µM,0%
same,growth inhibition,[14]; at 11.0 µM,9%
same,growth inhibition,[14]; at 33.0 µM,44%
same,growth inhibition,[14]; at 100.0 µM,89% (active)
same,growth inhibition,[15]; [17],-22%
same,growth inhibition,[15]; [18],87% (active)
same,growth inhibition,[15]; at 50.0 µM,95.2% (active)
same,growth inhibition,[16]; at 1.2 µM,3%
same,growth inhibition,[16]; at 3.7 µM,8%
same,growth inhibition,[16]; at 11.0 µM,27%
same,growth inhibition,[16]; at 33.0 µM,67%
same,growth inhibition,[16]; at 100.0 µM,88% (active)

# — PubChem BioAssay (NCI)
